# Measured values as given in PubChem BioAssay (EPA / NIEHS).
# Calls of active or inactive are those of the source. Rule for the calls: active = hit-call score of the fitted dose curve at least 0.9, where 1 is the maximum; inactive = score below 0.9.
# Read-out: Actin alpha 1 (ACTA1), ACTA1 (gene 58)
# Assay: BSK_MyoF_ACTA1: BioMAP Diversity Plus: MyoF Assay for Actin alpha 1 (ACTA1) Biomarker Activity (AID 2284244)
# Conditions: primary human lung fibroblasts
# Experimental: BSK_MyoF is a cell-based, multiplexed-readout assay that uses lung fibroblasts, […], with measurements taken at 24 hours after chemical dosing in a microplate: 96-well plate.BSK_MyoF_ACTA1 is an assay component measured in the BSK_MyoF assay. It measures a-SMA antibody related to regulation of gene expression using ELISA technology.Data from the assay component BSK_MyoF_ACTA1 was analyzed at the endpoint, BSK_MyoF_ACTA1, in the positive analysis fitting direction relative to DMSO as the negative control and baseline of activity. Using a type of binding reporter, gain or loss-of-signal activity can be used to understand protein changes. To generalize the intended target to other relatable targets, this assay endpoint is annotated to the 'cell adhesion molecules' intended target family, where the subfamily is 'actin'.
# The levels of cell surface (or secreted, indicated by the prefix "s") biomarker endpoints were measured by ELISA. Overt cytotoxicity to cells in confluent adherent cultures (all systems other than the BT system) was assessed by measuring total protein levels using sulforhodamine B (SRB) staining in parallel cultures at the time of biomarker measurements, indicated as SRB endpoints. For proliferation assays for adherent cell types, individual cell types are cultured at sub-confluence and relative cell numbers quantified by SRB staining at time points optimized for each system (48 h: 3C and CASM3C systems; 72 h: BT and HDF3CGF systems; 96 h: SAg system). SRB was performed by staining cells with 0.1% SRB after fixation with 10% TCA and reading wells at 560 nm.Viability and proliferation of PBMC (T cells) was quantified by Alamar Blue reduction for the SAg and BT systems. For PBMC viability (referred to as PBMC Cytotoxicity within the assay endpoint names), cells were plated (75,000/well in a 96-well plate) and then chemical samples added for 1 h before addition of activators, SEB and TSST-1 (20 ng/mL final concentration each). Cells were incubated for 90 h. Then, Alamar Blue (20 uL/well) (Invitrogen, Cat DAL1100) was added for 6 h, and the plates were read with a fluorescence microplate reader at 546/580 nm (excitation/emission). For PBMC proliferation, cells were plated and activated as above but incubated for only 16 h prior to addition of Alamar Blue. Plates were read after 6 h.
SMILES,outcome,AC50
CC(C)=CC1C(C(=O)OCc2cccc(Oc3ccccc3)c2)C1(C)C (stereo not given),inactive,–
O=[N+]([O-])c1cccc2ccccc12,inactive,–
O=S(=O)(c1ccc(Cl)cc1)c1cc(Cl)c(Cl)cc1Cl,inactive,–
Oc1cccc(-c2ccccc2)c1,–,33.6 µM (active)
CCOP(=S)(OCC)SCS(=O)(=O)C(C)(C)C,inactive,–
CCOC(=O)CC(=O)CCl,inactive,–
Oc1c(Br)cc(Br)cc1Br,inactive,–
Cc1cccc(OP(=O)(Oc2cccc(C)c2)Oc2cccc(C)c2)c1,inactive,–
CCOC(=O)C(SP(=S)(OC)OC)c1ccccc1 (stereo not given),–,20 µM (active)
c1ccc2sc(SNC3CCCCC3)nc2c1,inactive,–
C=CC(Cl)CCl (stereo not given),inactive,–
COCC(=O)N(c1c(C)cccc1C)[C@H](C)C(=O)OC,inactive,–
O=C(CCl)NCO,inactive,–
C[C@]12CC[C@@H](O)C[C@@H]1CC[C@@H]1[C@@H]2CC[C@]2(C)C(=O)CC[C@@H]12,inactive,–
Cc1ccc(OP(=O)(Oc2ccc(C)cc2C)Oc2ccc(C)cc2C)c(C)c1,inactive,–
Cc1ccc2nc3sc(=O)sc3nc2c1,inactive,–
CCN(CC)C(=O)C(Cl)=C(C)OP(=O)(OC)OC,–,0.0702 µM (active)
O=S(=O)(C(Cl)(Cl)Cl)C(Cl)(Cl)Cl,–,2.64 µM (active)
OC(Cc1ccccc1Cl)(Cn1cncn1)C1(Cl)CC1 (stereo not given),inactive,–
CCOP(=O)(OCC)SCCSCC,inactive,–

SMILES,outcome,AC50
O=C1C=CC(=O)c2ccccc21,–,4.42 µM (active)
CC(C)(COCC1CO1)COCC1CO1 (stereo not given),inactive,–
Cc1c([N+](=O)[O-])c(C)c([N+](=O)[O-])c(C(C)(C)C)c1[N+](=O)[O-],–,33 µM (active)
O=C(O)COc1cc(Cl)c(Cl)cc1Cl,inactive,–
OC(Cc1ccccc1Cl)(Cn1[nH]cnc1=S)C1(Cl)CC1 (stereo not given),–,25.3 µM (active)
C#CCOC(=O)/C=C(C)/C=C/CC(C)CCCC(C)C (stereo not given),–,16.4 µM (active)
Cc1cc(C(C)(C)c2ccc(O)c(C)c2)ccc1O,–,19 µM (active)
CC(C)(C)c1cc([N+](=O)[O-])cc(C(C)(C)C)c1O,inactive,–
Cc1ccccc1OP(=O)(Oc1ccccc1C)Oc1ccccc1C,–,9.16 µM (active)
Cc1cc(Cl)ccc1OC(C)C(=O)O (stereo not given),inactive,–
N#CCCC(Br)(C#N)CBr (stereo not given),–,12 µM (active)
c1ccc(-c2cccc(-c3ccccc3)c2)cc1,–,20 µM (active)
Nc1ccc(N)cc1,inactive,–
Oc1ccc(Cc2ccc(O)cc2)cc1,inactive,–
CCC(C)(C#N)N=NC(C)(C#N)CC (stereo not given),inactive,–
CCCCCCCCCCCCN(C)C,inactive,–
O=[N+]([O-])c1ccc(Nc2ccccc2)cc1,inactive,–
CCOP(=O)(OCC)OC(=CCl)c1ccc(Cl)cc1Cl,–,30.5 µM (active)
CCOC(=O)CCN(SN(C)C(=O)Oc1cccc2c1OC(C)(C)C2)C(C)C,–,29.3 µM (active)
CC(C)N(C(=O)CCl)c1ccccc1,–,2.84 µM (active)
